Test results from article PMC13494018.

B1: design_613_5efed0bc-64ba-423b-b3f9-a246574e49bb_1387_dldesign_0_cycle1_af2pred (protein)
chain: AAAAAQAGQLAVQAAQGMIKKAKEILKRMPEVDPEKALASAKGVTDVAQALADQAIASPATAAQGKALKAEAKAVLAEAEKAAA
B2: design_613_5efed0bc-64ba-423b-b3f9-a246574e49bb_2281_dldesign_0_cycle1_af2pred (protein)
chain: AAAELIAKAKEYQAKALEYVKLAKEAEAAAKAATPEEGAKLNAKADFFNAMALVYAQRAAALLAQVDPALAKAALEKVQKAIA
B3: design_614_ef6b398b-10cb-4a07-8087-96dafb4f9c83_652_dldesign_0_cycle1_af2pred (protein)
chain: GAAEEAKKWAKKAEEALKAAQKAADAAGKTPTLQQYVDNAKRAAEKAKETSKDPSKVEQTKGWAKMAELWAQAAKQQAAAVAAA
B4: design_613_5efed0bc-64ba-423b-b3f9-a246574e49bb_2054_dldesign_0_cycle1_af2pred (protein)
chain: FERAARAVEAVIELLRLLAEGNPATAAELRARAEELEAELAKARELAEKEGPEAGKARAEAIAAEGRRLLAEASRTAV
B5: design_614_ef6b398b-10cb-4a07-8087-96dafb4f9c83_591_dldesign_0_cycle1_af2pred (protein)
chain: MTPEEAARAALRSARAALESLKLAVEQGGTLEDVLALGAVAKQSAQAAVELGKQAPEIYEEVKKEAEKIKKEVEKAVAKAKA
B6: design_613_5efed0bc-64ba-423b-b3f9-a246574e49bb_1398_dldesign_0_cycle1_af2pred (protein)
chain: MEEVKEEMEKLLEKVKKAVAEDVGKGGEVLVEFVKKGAELAANSTPEAAAYARKKMKEAINIVLEATLAA
B7: design_613_5efed0bc-64ba-423b-b3f9-a246574e49bb_1796_dldesign_0_cycle1_af2pred (protein)
chain: SAANIAAAKAYANMAATLAKQAGNEEAAKKAKEAAKVAADKEKATKLLKEAEELLKKEPAEKAPYTNKALEFIKLAKEALSKL
B8: design_613_5efed0bc-64ba-423b-b3f9-a246574e49bb_1354_dldesign_0_cycle1_af2pred (protein)
chain: GEALKEALRQKALEAANKALALTSQLWTKDPARAQPAIALIIQGLETGDPKYFFEAAEKVAADPEAAGAAKAAGEYMEKANKL
B9: design_614_ef6b398b-10cb-4a07-8087-96dafb4f9c83_149_dldesign_0_cycle1_af2pred (protein)
chain: MEEAEKYLKKAEEIVEKAKEEALKYAKEGDIGAAVETLAKALKEARKLYEKAGKAGDPEEAEKKAKEAEERINQAMAEAARTALEVAN
B10: design_614_ef6b398b-10cb-4a07-8087-96dafb4f9c83_520_dldesign_0_cycle1_af2pred (protein)
chain: AEGKALFEATKKEMEELREKGKAGTPELAKEQAAKILSLGLRTQGVLQTLGHTAEGDAALEYAKEVAEKAREWAKK
B11: design_613_5efed0bc-64ba-423b-b3f9-a246574e49bb_1611_dldesign_0_cycle1_af2pred (protein)
chain: DAAAKAKAKEAEAKGKELIAKAKAAAEAGDYDAANAYLQQAIKLGMEMASSGASQAEVDVGAKIVSAVVEAMEYMSAQRRARR
B12: design_614_ef6b398b-10cb-4a07-8087-96dafb4f9c83_875_dldesign_0_cycle1_af2pred (protein)
chain: AAARARLAAALEVAKVAADLEANAKANPATAALASATATATIKHAAAIVAEVDPAAGAAVAAAATAAEAIAIITAALKAA
B13: design_613_5efed0bc-64ba-423b-b3f9-a246574e49bb_2052_dldesign_0_cycle1_af2pred (protein)
chain: GGAAAIALAEAVARQAERQAEEAIAIAPERAPEIEELLERARELAKQAVALAKAGDLGAATEHVVKALELVGEIGRIAREAAAA
B14: design_614_ef6b398b-10cb-4a07-8087-96dafb4f9c83_88_dldesign_0_cycle1_af2pred (protein)
chain: GAALEEALRARAEAARRAMVAVSQAYQLDPALGNEYLARLSEAIAAAEKVLAEGKAKTPEAAAKAVKAAAEEIAALAEEIAAAVEALK
B15: design_613_5efed0bc-64ba-423b-b3f9-a246574e49bb_2419_dldesign_0_cycle1_af2pred (protein)
chain: ALGQQLVQQAKEKGKELLEIAKKGTAADAGEAAVELARFTSETARQLEQAGLPAAAQQVLAIGQKTLKEISAIGIAKITA
B16: design_613_5efed0bc-64ba-423b-b3f9-a246574e49bb_1212_dldesign_0_cycle1_af2pred (protein)
chain: SPVEVALAAAKATVKSAEKANVESAEKLAEVAKDLAEYAAKLGGEEAKKEAEKIKKEAEEAVKKQKERAAAA
B17: design_614_ef6b398b-10cb-4a07-8087-96dafb4f9c83_786_dldesign_0_cycle1_af2pred (protein)
chain: STEQAAQIALNTAKANYKAAKAAAAAGDLAQAEANVKNLKLLTEAAKYYDPEAGKEVEKYYKEAKEAVEKAKAA
B18: design_613_5efed0bc-64ba-423b-b3f9-a246574e49bb_1837_dldesign_0_cycle1_af2pred (protein)
chain: MTPREKAIAAINAATALAAAAVPAYADTFADLAGIVLTALEAGTGPTAVRVVGQAVVNVLRGAGATAAADAVAALYDEALEAAKAAA
B19: design_613_5efed0bc-64ba-423b-b3f9-a246574e49bb_1180_dldesign_0_cycle1_af2pred (protein)
chain: AEAEEKKRRAEAHVQAAEVYITAARSAMEAGLTDAALAHAKRAIEHAQKAIELGEPRGKELLAEAEAVLKEVKA
B20: design_613_5efed0bc-64ba-423b-b3f9-a246574e49bb_1308_dldesign_0_cycle1_af2pred (protein)
chain: AAAEKAKEAAKKAEELAKYAEEHKEELTPEELRKIGYELVKQGNTLLQAGGAAQAAAQKAFGYAAEVAELIRE
B21: design_614_ef6b398b-10cb-4a07-8087-96dafb4f9c83_806_dldesign_0_cycle1_af2pred (protein)
chain: AAAQLAAENIALAKAIFEEVRKEALKAIEALKKAKEAASDPELAAKYLEKAKEALKKAEELAAKGSEGIALLARNYVRSLLASTA
B22: design_613_5efed0bc-64ba-423b-b3f9-a246574e49bb_1343_dldesign_0_cycle1_af2pred (protein)
chain: LAEAAERTARAIERNALEAIKTLSPEEAKRAAELAVTMLEGLAIAAPEAAPVARGLAERVRAAEREYTSKKLAE
B23: design_614_ef6b398b-10cb-4a07-8087-96dafb4f9c83_822_dldesign_0_cycle1_af2pred (protein)
chain: AEEEKRRAIAEAAMRQFKEIAEGAAATALANPAIADGALASVKALGKNLVEGAKAQSPELGKKAAEVAKEAIEKVEKAAKEAKAA
B24: design_613_5efed0bc-64ba-423b-b3f9-a246574e49bb_1763_dldesign_0_cycle1_af2pred (protein)
chain: LQELIENGETLEALGKSAAAAGFNATAKRLYQDAAEQYKKAAEKAKELGDEELAKEYEAKAKEAEAKAKEY
B25: design_613_5efed0bc-64ba-423b-b3f9-a246574e49bb_1285_dldesign_0_cycle1_af2pred (protein)
chain: GLKEELLKEVRKVKKEAEKNAKDLEKLNEYLAKALDIAKKAQEAGDKETIAEATKVANLAAKLALEVAKA
B26: design_613_5efed0bc-64ba-423b-b3f9-a246574e49bb_992_dldesign_0_cycle1_af2pred (protein)
chain: GERVEELRALVEEAARVSPELAALAQEALRLYLRGLALSANPATAARGEAAFAESERLAAEARARLAERLAAAAA
B27: design_613_5efed0bc-64ba-423b-b3f9-a246574e49bb_1032_dldesign_0_cycle1_af2pred (protein)
chain: AQAKADELEALGKEAEKKAKEAKNPEAAALYKGAAELMNAMAEAARQTPEFADQLYRMGKASYEALKTEAEKKEAAYKEKE
B28: design_613_5efed0bc-64ba-423b-b3f9-a246574e49bb_1341_dldesign_0_cycle1_af2pred (protein)
chain: AVAAAGAKGLAAAAKSVAEATIRLAEQVAKEDPSKAEQAKAIAEQAKAAAAAAAKAAEAGDTAAAQAQFQKLVALYQQVLDLAK
B29: design_614_ef6b398b-10cb-4a07-8087-96dafb4f9c83_13_dldesign_0_cycle1_af2pred (protein)
chain: SEAEKQAIEIAIAAVLKAGELAGVPEEAKKVAEKIKKSNAGAALAIASAFLNRAAAAAEAAGDAATAAAIRALRTATTAKILALLRG
B30: design_614_ef6b398b-10cb-4a07-8087-96dafb4f9c83_4_dldesign_0_cycle1_af2pred (protein)
chain: AAGDEAANAAIALGQVLGPEVAEETTKAVEYMKSGSEKEKAKEYAEKAVELAEKVGPNSAASLKAILEKAEKLFS
B31: design_613_5efed0bc-64ba-423b-b3f9-a246574e49bb_1690_dldesign_0_cycle1_af2pred (protein)
chain: AAALEVGRRTLAALERTAEAAIAAARATTPEEAAREMGRARAAAEQARLIGEGVPELAPRAEALAERVAAAAAALEAA
B32: design_613_5efed0bc-64ba-423b-b3f9-a246574e49bb_1183_dldesign_0_cycle1_af2pred (protein)
chain: AEAQKLLEEARKLKEKAFALSPLQVGESLRYASELRKLAEKAAEADPSLAPEAKALAEETSAHVAAKARAGIAAQAA
B33: design_613_5efed0bc-64ba-423b-b3f9-a246574e49bb_1441_dldesign_0_cycle1_af2pred (protein)
chain: SEAERLAEEARRVILSGTAEEGAAAAVAAARKALEAGNLEGANLVLYESALAFGEAQRRGTPEDRAILNRGLAEVSRITLELARAA
B34: design_613_5efed0bc-64ba-423b-b3f9-a246574e49bb_2086_dldesign_0_cycle1_af2pred (protein)
chain: AEDERRVASMRELAAQLVAIAEANAANPAALAIVRASALAAGRSFAAAASPEAAAEILAIAAATAARIAAIAAAAAAAA
B35: design_614_ef6b398b-10cb-4a07-8087-96dafb4f9c83_741_dldesign_0_cycle1_af2pred (protein)
chain: SELIERAKNLLEAAKVFLTAAQSALAAGQKATAATLAQQAIKYATEAAKLAKEAGDEKLAEEAKKVKEQAEKVLKQAQ
B36: design_613_5efed0bc-64ba-423b-b3f9-a246574e49bb_2155_dldesign_0_cycle1_af2pred (protein)
chain: AAAQAAAVATAAGQALLKQGKKLFEEGKKSGDKKLLEEAAKNFELAATMYAQASAAAGGAADANKKEAEAKLEEAKAAI
B37: design_613_5efed0bc-64ba-423b-b3f9-a246574e49bb_1210_dldesign_0_cycle1_af2pred (protein)
chain: AEKIEKLTKALELLLEALKHKDDIELARELAKKAAELLKEAGAEEAAKYAEAAAKATDKEEMTELLNKAAGKAAKAIIDAQKAAA
B38: design_613_5efed0bc-64ba-423b-b3f9-a246574e49bb_1256_dldesign_0_cycle1_af2pred (protein)
chain: DKAVTSAILRKSLAHARRQLAAATTAEEAEAVAQTAQVLADAAKAAGDAATAAEAAALAAEARAKAAALRAAEEAAA

These binders were tested against CD276, Q5ZPR3.
Sequence of CD276, Q5ZPR3 (Q5ZPR3 whole entry): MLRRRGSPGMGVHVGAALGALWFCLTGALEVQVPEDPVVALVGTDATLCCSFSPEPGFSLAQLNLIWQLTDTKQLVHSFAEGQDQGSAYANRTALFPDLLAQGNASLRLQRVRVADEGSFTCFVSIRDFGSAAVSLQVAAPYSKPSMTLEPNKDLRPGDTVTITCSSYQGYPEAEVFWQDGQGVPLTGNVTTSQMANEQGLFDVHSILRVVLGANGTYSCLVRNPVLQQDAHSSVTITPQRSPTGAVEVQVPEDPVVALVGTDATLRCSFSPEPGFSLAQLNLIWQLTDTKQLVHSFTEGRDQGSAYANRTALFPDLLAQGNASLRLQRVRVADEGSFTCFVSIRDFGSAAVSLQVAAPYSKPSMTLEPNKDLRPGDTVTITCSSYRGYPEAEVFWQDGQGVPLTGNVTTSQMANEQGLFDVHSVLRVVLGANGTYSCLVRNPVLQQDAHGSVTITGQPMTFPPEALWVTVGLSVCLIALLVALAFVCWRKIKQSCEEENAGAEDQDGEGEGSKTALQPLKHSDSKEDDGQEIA

Binding in a display sort, inactive:
B1 not found, B2 not found, B3 not found, B4 not found, B5 not found, B6 not found, B7 not found, B8 not found, B9 not found, B10 not found, B11 not found, B12 not found, B13 not found, B14 not found, B15 not found, B16 not found, B17 not found, B18 not found, B19 not found, B20 not found, B21 not found, B22 not found, B23 not found, B24 not found, B25 not found, B26 not found, B27 not found, B28 not found, B29 not found, B30 not found, B31 not found, B32 not found, B33 not found, B34 not found, B35 not found, B36 not found, B37 not found, B38 not found
